Measured values from PubChem BioAssay (EPA / NIEHS).
Records with an inconclusive call do not appear. The source made the active and inactive calls. Rule for the calls, unless noted: active = hit-call score of the fitted dose curve at least 0.9, where 1 is the maximum; inactive = score below 0.9.

Columns and labels:
[1] = TOX21_p53_BLA_p2_viability: Viability Assessment in the Tox21 HCT-116 p53 Agonism Beta-lactamase Assay, Phase 2 (AID 2283591; active = hit-call score of the fitted dose curve at least 0.9, where 1 is the maximum;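 note: compound exposure lasted 16 h at 37 °C; actives lower the ATP signal meaning cytotoxicity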)
Procedure, shortened: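 HCT-116 p53-bla cells (4000/well) rested 5 h at 37C, then received compounds in DMSO (217-fold dilution) for 16 h at 37C, 5% CO2. After the CCF4 read, CellTiter-Glo was added; ATP luminescence was read after 30 min at room temperature.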

[2] = molecular target: Cellular tumor antigen p53 (Homo sapiens) (UniProt P04637); assay: TOX21_p53_BLA_p2_ratio: Tox21 HCT-116 p53 Agonism Beta-lactamase Assay, Ratio, Phase 2 (AID 2283592; active = hit-call score of the fitted dose curve at least 0.9, where 1 is the maximum)
Sequence of Cellular tumor antigen p53 (Homo sapiens) (P04637 whole entry, looked up): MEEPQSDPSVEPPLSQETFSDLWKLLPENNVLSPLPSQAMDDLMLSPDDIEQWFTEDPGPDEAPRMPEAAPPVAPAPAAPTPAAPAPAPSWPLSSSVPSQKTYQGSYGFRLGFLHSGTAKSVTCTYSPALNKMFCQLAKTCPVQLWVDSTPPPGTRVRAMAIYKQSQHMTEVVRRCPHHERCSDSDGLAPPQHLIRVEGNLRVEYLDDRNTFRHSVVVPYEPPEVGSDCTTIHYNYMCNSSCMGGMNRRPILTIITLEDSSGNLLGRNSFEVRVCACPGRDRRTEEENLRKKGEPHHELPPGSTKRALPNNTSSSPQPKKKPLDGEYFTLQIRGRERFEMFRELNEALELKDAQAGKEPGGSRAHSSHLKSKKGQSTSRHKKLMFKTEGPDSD
Procedure, shortened: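 HCT116 cells carrying a p53-responsive beta-lactamase reporter were plated, incubated 5 h at 37C, then dosed with compounds in DMSO (217-fold dilution) for 16 h. CCF4-AM substrate was added for 2 h at room temperature; the 460/530 nm emission ratio gave gain-of-signal activity relative to DMSO.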

[3] = TOX21_p53_BLA_p3_viability: Viability Assessment in the Tox21 HCT-116 p53 Agonism Beta-lactamase Assay, Phase 3 (AID 2283593; active = hit-call score of the fitted dose curve at least 0.9, where 1 is the maximum;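 note: cells exposed to compound for 16 h before reading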)
Procedure, shortened: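 HCT-116 cells (4000/well) rested 5 h at 37C, then got DMSO compounds by pin tool (217-fold dilution) for 16 h at 37C, 5% CO2. After the bla read, CellTiter-Glo was added and luminescence read at 30 min, room temperature.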

[4] = TOX21_p53_BLA_p4_viability: Viability Assessment in the Tox21 HCT-116 p53 Agonism Beta-lactamase Assay, Phase 4 (AID 2283597; active = hit-call score of the fitted dose curve at least 0.9, where 1 is the maximum;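 note: hits lower the luminescence signal meaning cytotoxicity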)
Procedure, shortened: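 HCT116 p53-bla cells (4000/well) rested 5 h at 37C, then received compounds in DMSO (217-fold dilution) for 16 h at 37C, 5% CO2. CellTiter-Glo was added after the CCF4-AM read, and luminescence was read after 30 min at room temperature.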

[5] = TOX21_p53_BLA_p5_viability: Viability Assessment in the Tox21 HCT-116 p53 Agonism Beta-lactamase Assay, Phase 5 (AID 2283600; active = hit-call score of the fitted dose curve at least 0.9, where 1 is the maximum)
Procedure, shortened: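 Cells were plated at 4000/well, rested 5 h at 37C, then given compounds in DMSO (217-fold dilution) for 16 h at 37C, 5% CO2. Following the CCF4-AM beta-lactamase read, CellTiter-Glo was added and luminescence was read after 30 min at room temperature.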

[6] = molecular target: Cellular tumor antigen p53 (Homo sapiens) (UniProt P04637); assay: TOX21_p53_BLA_p4_ratio: Tox21 HCT-116 p53 Agonism Beta-lactamase Assay, Ratio, Phase 4 (AID 2283601; active = hit-call score of the fitted dose curve at least 0.9, where 1 is the maximum)
Procedure, shortened: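 HCT116 cells carrying an inducible beta-lactamase reporter were plated at 4000 cells/well, rested 5 h, then exposed to compounds in DMSO (217-fold dilution) for 16 h at 37C. CCF4-AM substrate was loaded 2 h at room temperature; 460/530 nm emission ratio scored gain-of-signal versus DMSO.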

[7] = CCTE_Shafer_MEA_dev_firing_rate_mean: CCTE's Neural Network Formation Assay for Mean Firing Rate, Shafer Lab (AID 2284031)
Procedure, shortened: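 Primary rat cortical neurons on 48-well MEA plates, exposed from plating day 0 with dosing renewed on DIV 5 and 9. Mean well firing rate over active electrodes, recorded days 5, 7, 9, 12, summarised as trapezoidal AUC.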

[8] = CCTE_Shafer_MEA_dev_per_burst_spike_percent: CCTE's Neural Network Formation Assay for Percent of Spikes in a Burst, Shafer Lab (AID 2284032)
Procedure, shortened: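 Rat primary cortical neurons on 16-electrode MEA wells, dosed from plating day 0 for 12 days with renewal on DIV 5 and 9; spikes-in-bursts percentage averaged over bursting electrodes, collapsed as AUC across days 5, 7, 9, 12; loss direction versus DMSO.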

[9] = CCTE_Shafer_MEA_dev_active_electrodes_number: CCTE's Neural Network Formation Assay for Number of Active Electrodes, Shafer Lab (AID 2284040; active = hit-call score of the fitted dose curve at least 0.9, where 1 is the maximum)
Procedure, shortened: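 Primary rat cortical neurons on 16-electrode MEA wells, exposed from day 0 through day 12 with compound renewed at DIV 5 and 9 feeds. Active electrodes (mean firing ≥5 spikes/min) counted at DIV 5, 7, 9, 12; trapezoidal AUC across days, loss-of-signal versus DMSO.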

[10] = CCTE_Shafer_MEA_dev_bursting_electrodes_number: CCTE's Neural Network Formation Assay for Number of Bursting Electrodes, Shafer Lab (AID 2284043; active = hit-call score of the fitted dose curve at least 0.9, where 1 is the maximum)
Procedure, shortened: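 Primary rat cortical neurons were cultured on PEI-coated 48-well MEA plates (16 electrodes/well) and exposed from plating through day 12, with compound renewed at feeds on DIV 5 and 9. Electrodes bursting ≥1 per 2 min were counted on DIV 5, 7, 9, 12; trapezoidal AUC taken.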

[11] = CCTE_Shafer_MEA_dev_per_burst_interspike_interval: CCTE's Neural Network Formation Assay for Burst Interspike Interval, Shafer Lab (AID 2284044);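 note: mean spike spacing inside bursts as AUC over recordings on days 5 7 9 12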
Procedure, shortened: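 Rat cortical primary cultures, 16 electrodes/well; compound from plating, renewed with full media change DIV 5 and 9. Spikes via adaptive detector; per-burst ISI well-mean over active bursting electrodes; AUC of DIV 5/7/9/12 recordings; loss-direction fit vs DMSO.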

[12] = CCTE_Shafer_MEA_dev_burst_duration_mean: CCTE's Neural Network Formation Assay for Mean Burst Duration, Shafer Lab (AID 2284045)
Procedure, shortened: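 Primary rat cortical neurons on PEI-coated 16-electrode MEA wells, exposed from plating through day 12 with compound renewed at DIV 5 and 9; spontaneous activity recorded days 5, 7, 9, 12. Well-mean burst duration collapsed as trapezoidal AUC, fitted for loss versus DMSO.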

[13] = CCTE_Shafer_MEA_dev_interburst_interval_mean: CCTE's Neural Network Formation Assay for Mean Interburst Interval, Shafer Lab (AID 2284046);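 note: well-mean interburst interval of bursting electrodes as AUC over four recording days; curve fitted for decrease in interburst interval relative to DMSO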
Procedure, shortened: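 Recordings on days 5, 7, 9 and 12 give well-mean interburst interval across actively bursting electrodes, summarized as area under the curve. Cultures: rat cortical neurons, continuous exposure from day 0, compound renewed at feeds; decrease analyzed versus DMSO.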

[14] = CCTE_Shafer_MEA_dev_inter_network_spike_interval_mean: CCTE's Neural Network Formation Assay for Mean Inter-network Spike Interval, Shafer Lab (AID 2284047)
Procedure, shortened: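 Primary rat cortical neurons on 16-electrode MEA wells, exposed from plating day 0 through DIV 12, compound renewed at DIV 5 and 9 media changes. Mean interval between network-spike peaks recorded DIV 5, 7, 9, 12; collapsed as trapezoidal AUC, fitted downward versus DMSO.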

[15] = CCTE_Shafer_MEA_dev_network_spike_number: CCTE's Neural Network Formation Assay for Number of Network Spikes, Shafer Lab (AID 2284048);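 note: synchronized bursts across electrodes counted on days 5 7 9 12 and integrated as AUC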
Procedure, shortened: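 Primary rat cortical neurons were seeded at 1.5 x 10^5 cells/well on PEI-coated 16-electrode MEA wells with laminin, exposed from plating day 0, compound renewed at DIV 5 and 9. Network spikes were recorded on days 5, 7, 9, 12 and summarized as trapezoidal AUC versus DMSO.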

[16] = CCTE_Shafer_MEA_dev_network_spike_peak: CCTE's Neural Network Formation Assay for Mean Number of Electrodes in Network Spike, Shafer Lab (AID 2284049)
Procedure, shortened: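 Continuous 12-day exposure of rat cortical cultures, starting at plating, on MEA plates. Endpoint: electrodes participating in network-spike peaks, AUC across DIV 5–12, DMSO as negative control.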

[17] = CCTE_Shafer_MEA_dev_spike_duration_mean: CCTE's Neural Network Formation Assay for Mean Spike Duration, Shafer Lab (AID 2284051);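 note: mean network spike duration pooled as area under curve over DIV 5 to 12 recordings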
Procedure, shortened: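 Primary rat cortical neurons on 16-electrode MEA wells (PEI-coated, laminin in plating drop), exposed from plating through DIV 12 with compound renewed at DIV 5 and 9. Mean network-spike duration recorded DIV 5, 7, 9, 12; trapezoidal AUC across days, DMSO baseline.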

Measured: outcome

COC(=O)[C@H]1[C@@H](OC(=O)c2ccccc2)C[C@@H]2CC[C@H]1N2C
inactive: [1] | [2] | [3] | [4] | [5] | [6] | [7] | [8] | [9] | [10] | [11] | [12] | [13] | [14] | [15] | [16] | [17]
